Each structure is given as a SMILES string. Compounds without any hit were thinned out: in the full panel of roughly 79,000, 15% have a hit. Unmarked numbers belong to inactive results. The source made the active and inactive calls. Cut-off read from the data, not from the text of the source: active = growth inhibition above about 70%; inactive = the rest.

The first test in a line: NCI Yeast Anticancer Drug Screen. Data for the rad50 strain (AID 155).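 Note: 0% = growth of vehicle-only cultures of the same strain.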 The conditions noted are these: S. cerevisiae rad50 strain growth inhibition; at 50.0 µM; active compounds read high. The essentials:
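Growth of the mutant yeast was measured after compound exposure and referenced to vehicle-treated cultures.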
On to `NC(=O)Nc1ccc(Cl)cc1[N+](=O)[O-]`, for which the growth inhibition was -4.35%.
Same read-out and setting: then `CCCCCCCCCCCCCCCCS(=O)(=O)N/N=C/c1ccccc1O`, with 25.9%.
Take `CCCCOC(=O)c1cc2ccccc2oc1=O`: the growth inhibition is 34.5%.
`O=C1O/C(=C(/Cl)c2cccc3ccccc23)c2ccccc21`: the growth inhibition was -40.2%.
On the same count and under the same terms, then `CC1(c2ccc(Cl)cc2)NC(=O)NC1=O` (stereo not given), with -27.3%; and `CCCCCCCCCC(=O)N/N=C/c1ccco1`, with 51.7%.
In the case of `Cc1ccc(C(C)C)c(OC2OC(C(=O)O)C(O)C(O)C2O)c1` (stereo not given), the growth inhibition is 5.95%.
Consider `Cc1ccc(OS(=O)Nc2cccc(N)c2)cc1` (stereo not given), for which the growth inhibition was -5.35%.
As for `CCCCC1C(=O)N=C2C=CC=CN2C1=O` (stereo not given), the growth inhibition is -2.15%.
On the same count and under the same terms, then `NC(=O)NC(=O)OCCOC(=O)NC(N)=O`, with -28.4%; and `CSc1nc2ncnc(N(C)C)c2[nH]1`, with 1.1%.
On the same count and under the same terms, then `Nc1ccc(C(=O)NN2C(=O)C(Cl)C2c2cc(Br)ccc2O)cc1` (stereo not given), with 29.1%.
Still for that read-out and setting: then `Cc1cc(=O)c2cc(-c3ccccc3)ccc2[nH]1`, with -1%; and `CCN(CC)C(=O)C1CCN(CCC(=O)Nc2ccccc2)CC1`, with 8.4%.
As for `Cc1cc(C)c(CC(=O)NCC(=O)NN)c(C)c1`, the growth inhibition is -7.25%.
For `CCC/C=C/c1cc2c(cc1O)CC[C@@H]1[C@@H]2CC[C@]2(C)[C@@H](O)CC[C@@H]12`, the growth inhibition is 19.2%.
Same read-out and setting: next, `COc1ccccc1NC(=O)CC(C)=O`: 7%.
As for `CO[C@@H]1[C@@H](OC2OC(C)C(OC3CC(C)(O)C(OC(=O)CC(C)C)C(C)O3)C(N(C)C)C2O)[C@@H](CC=O)C[C@@H](C)C(=O)/C=C/C2O[C@H]2C[C@@H](C)OC(=O)C[C@H]1OC(C)=O` (stereo not given in full), the growth inhibition is 4.1%.
The same measure, in the same setting: next, `NSC(=S)NCc1ccco1`: 1%; `Cc1ccc(NC(=O)Oc2ccc(Br)cc2)c([N+](=O)[O-])c1`: 20.4%; `CCOC(=O)C(CC[C@@H]1N[C@H](C(N)=O)Cc2c1[nH]c1ccccc21)C(=O)OCC`: 8.5%.
Regarding `Cn1cnc2ncnc(Nc3ccc(Cl)cc3)c21`, the growth inhibition was 5.25%.
Same read-out and setting: next, `O=C1c2ccsc2C(=O)c2sc(CO)cc21`: 90.3% (active); `CN(C)CC(CN(C)C)C(=O)c1ccc(OC2OC(CO)C(O)C(O)C2O)cc1` (stereo not given): -4.95%.
Regarding `Cn1c(N)c(NC(=O)CC#N)c(=O)n(C)c1=O`, the growth inhibition is 20.9%.
For `COc1cc(CNC(=S)CCCCCCCCCCC(C)C)ccc1O`, the growth inhibition is -20.1%.
Still for that read-out and setting: next, `Cn1c2c(c(=O)c3c4[nH]c5c(c(=O)c4ccc31)CCCC5)CCCC2`: -10.2%; `C1=Cc2ccccc2Nc2ccccc21`: -1.9%.
Same read-out and setting: then `c1ccc2c(c1)cc1n2CC2CN=NC12` (stereo not given), with -5.85%.
Take `Cc1sc2nc3n(c(=O)c2c1C)N=C(c1ccc([N+](=O)[O-])cc1)CS3`: the growth inhibition is 9.15%.
The same measure, in the same setting: then `CC12CCC(Cl)(CC1O)C2(C)C` (stereo not given), with 1.9%.
On to `COc1ccc(CC(=O)NCCc2ccc(OC)c(OC)c2OC)cc1`, for which the growth inhibition is 8.95%.
Still for that read-out and setting: next, `COc1cc2c(c3[nH]cc(C(=O)O)c(=O)c13)NC(=O)CS2`: -47.1%; `COc1ccc(-c2c3c(n(C4OC(COC(C)=O)C(OC(C)=O)C(OC(C)=O)C4OC(C)=O)c(=S)c2C#N)CCCC3)cc1` (stereo not given): -17.9%.
Turning to `CC(=O)OC1CC2C(C)(CCC3C2(C)CCC2(C)C4CC(C)(C)CCC4(C)CCC32C)C1C` (stereo not given), the growth inhibition was -28.2%.
On the same count and under the same terms, next, `CC(=O)OC1C=CCC2C(=O)C3=C(C(=O)c4ccccc4C3=O)C(=O)C12` (stereo not given): 72.6% (active); `COc1ccc(N)cc1CO`: 8.85%.
For `O=C1NC(=NC2CCCCC2)C2(CCN(CCCC3(c4ccc(F)cc4)OCCO3)CC2)N1c1ccccc1`, the growth inhibition was -18.8%.
On to `COC(=O)/C=C1\CCC2C3CC=C4C=C(N5CCCC5)CCC4(C)C3C(=O)CC12C` (stereo not given), for which the growth inhibition was -7.6%.
With `O=C(C[n+]1ccccc1CCCO)c1ccc(F)cc1`, the growth inhibition was 3.55%.

Another test in a line: NCI Yeast Anticancer Drug Screen. Data for the mec2-1 strain (AID 157). Conditions: S. cerevisiae mec2-1 strain, at 50.0 µM, active compounds read high. The essentials: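 Compounds were applied to mec2-1 yeast cells. Their growth was then compared with that of vehicle-treated cultures to give growth inhibition.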
Consider `NC(=O)Nc1ccc(Cl)cc1[N+](=O)[O-]`, for which the growth inhibition was -8.5%.
On the same count and under the same terms, next, `CCCCCCCCCCCCCCCCS(=O)(=O)N/N=C/c1ccccc1O`: 26.2%.
Still for that read-out and setting: then `CCCCOC(=O)c1cc2ccccc2oc1=O`, with 9.9%.
Still for that read-out and setting: then `O=C1O/C(=C(/Cl)c2cccc3ccccc23)c2ccccc21`, with -67.8%; and `CC1(c2ccc(Cl)cc2)NC(=O)NC1=O` (stereo not given), with 3.1%; and `CCCCCCCCCC(=O)N/N=C/c1ccco1`, with 59.6%.
For the compound `Cc1ccc(C(C)C)c(OC2OC(C(=O)O)C(O)C(O)C2O)c1` (stereo not given), the growth inhibition was 13.9%.
Consider `Cc1ccc(OS(=O)Nc2cccc(N)c2)cc1` (stereo not given), for which the growth inhibition was -12.1%.
On the same count and under the same terms, then `CCCCC1C(=O)N=C2C=CC=CN2C1=O` (stereo not given), with -16.9%; and `NC(=O)NC(=O)OCCOC(=O)NC(N)=O`, with -11.7%; and `CSc1nc2ncnc(N(C)C)c2[nH]1`, with -11.8%.
For the compound `Nc1ccc(C(=O)NN2C(=O)C(Cl)C2c2cc(Br)ccc2O)cc1` (stereo not given), the growth inhibition was 11.6%.
The same measure, in the same setting: then `Cc1cc(=O)c2cc(-c3ccccc3)ccc2[nH]1`, with 4.4%; and `CCN(CC)C(=O)C1CCN(CCC(=O)Nc2ccccc2)CC1`, with -7.6%; and `Cc1cc(C)c(CC(=O)NCC(=O)NN)c(C)c1`, with -24.9%.
The same measure, in the same setting: next, `CCC/C=C/c1cc2c(cc1O)CC[C@@H]1[C@@H]2CC[C@]2(C)[C@@H](O)CC[C@@H]12`: 16.4%; `COc1ccccc1NC(=O)CC(C)=O`: -5.9%; `CO[C@@H]1[C@@H](OC2OC(C)C(OC3CC(C)(O)C(OC(=O)CC(C)C)C(C)O3)C(N(C)C)C2O)[C@@H](CC=O)C[C@@H](C)C(=O)/C=C/C2O[C@H]2C[C@@H](C)OC(=O)C[C@H]1OC(C)=O` (stereo not given in full): -22.6%.
In the case of `NSC(=S)NCc1ccco1`, the growth inhibition is -2.95%.
As for `Cc1ccc(NC(=O)Oc2ccc(Br)cc2)c([N+](=O)[O-])c1`, the growth inhibition is 16.9%.
Turning to `CCOC(=O)C(CC[C@@H]1N[C@H](C(N)=O)Cc2c1[nH]c1ccccc21)C(=O)OCC`, the growth inhibition is -9.85%.
Still for that read-out and setting: next, `Cn1cnc2ncnc(Nc3ccc(Cl)cc3)c21`: -16%; `O=C1c2ccsc2C(=O)c2sc(CO)cc21`: 91.2% (active); `CN(C)CC(CN(C)C)C(=O)c1ccc(OC2OC(CO)C(O)C(O)C2O)cc1` (stereo not given): -3.15%.
The same measure, in the same setting: then `Cn1c(N)c(NC(=O)CC#N)c(=O)n(C)c1=O`, with 2.7%; and `COc1cc(CNC(=S)CCCCCCCCCCC(C)C)ccc1O`, with -23.6%; and `Cn1c2c(c(=O)c3c4[nH]c5c(c(=O)c4ccc31)CCCC5)CCCC2`, with 3.7%.
As to `C1=Cc2ccccc2Nc2ccccc21`, the growth inhibition is -7.35%.
On to `c1ccc2c(c1)cc1n2CC2CN=NC12` (stereo not given), for which the growth inhibition was 14.4%.
The same measure, in the same setting: then `Cc1sc2nc3n(c(=O)c2c1C)N=C(c1ccc([N+](=O)[O-])cc1)CS3`, with -14.9%.
The same measure, in the same setting: then `CC12CCC(Cl)(CC1O)C2(C)C` (stereo not given), with 11.6%; and `COc1ccc(CC(=O)NCCc2ccc(OC)c(OC)c2OC)cc1`, with -34.7%; and `COc1cc2c(c3[nH]cc(C(=O)O)c(=O)c13)NC(=O)CS2`, with -87.8%.
Turning to `COc1ccc(-c2c3c(n(C4OC(COC(C)=O)C(OC(C)=O)C(OC(C)=O)C4OC(C)=O)c(=S)c2C#N)CCCC3)cc1` (stereo not given), the growth inhibition was -13.2%.
In the case of `CC(=O)OC1CC2C(C)(CCC3C2(C)CCC2(C)C4CC(C)(C)CCC4(C)CCC32C)C1C` (stereo not given), the growth inhibition was -18.3%.
Same read-out and setting: next, `CC(=O)OC1C=CCC2C(=O)C3=C(C(=O)c4ccccc4C3=O)C(=O)C12` (stereo not given): 21.3%.
On the same count and under the same terms, then `COc1ccc(N)cc1CO`, with -9.85%.
The same measure, in the same setting: next, `O=C1NC(=NC2CCCCC2)C2(CCN(CCCC3(c4ccc(F)cc4)OCCO3)CC2)N1c1ccccc1`: -17.2%.
In the case of `COC(=O)/C=C1\CCC2C3CC=C4C=C(N5CCCC5)CCC4(C)C3C(=O)CC12C` (stereo not given), the growth inhibition is 16.1%.
On to `O=C(C[n+]1ccccc1CCCO)c1ccc(F)cc1`, for which the growth inhibition was -19.7%.

For the origin of these results see PubChem BioAssay (NCI).
